Assay results as given in the supplement of paper PMC12632987.

B1: uchl1_143_7471 (protein)
chain: GEPEPPTLEVHIEVDETTTPEEIREKLWKAIEEAAKAKKNLKITITVPADSNKRLMVTTVAKRVAREAAKKYKNELKKLEIYARDAATGKEQLIAEYENP
B2: uchl1_143_7472 (protein)
chain: AAEARPVRTVEIDVTLDDTPEEIEARLLAAAEEAIAAGEDLRIVVTVPPDPNKRLMVNTVAKRVARRVARAHADRVRRLEIYARDAETGKEQLIAEIVRP
B3: uchl1_143_7473 (protein)
chain: HHHMMETETVEIEVKEDDTPEEIRERMMKAIEEAIAAGKNLRIVITVPSDANKRLMANTVAKRVAREAAKKYREKLKRLEIYLRDKETGKEDLIALVENP
B4: uchl1_143_7474 (protein)
chain: PLEHMEIETVEIEVSETDTPEEIEKRLREAIEKGIEKGKALRIVVTVPPDANKRLMVNTVARRVARETAKKYKDKLKYLEILLRDRETGKVDLAALIERP
B5: uchl1_143_7475 (protein)
chain: APAALEVLTTHLEVGEDDTPEEIRARLLAAIDEALAAGKAAEIVVTVPPDANKRLMVNTVARRVAREAARRYGDRLRLLRILLRDAETGRTQLVALVERP
B6: uchl1_143_7476 (protein)
chain: PPEALPVLETTIEVSEDDTPEEIRARLMAAIDEALAAGKAARIVIVVPPDANKRLMVNTVARRVAREAARRYGERLRYLEILLRDKETGKEQLVALVERP
B7: uchl1_143_7477 (protein)
chain: GAPEEPIETIKLTLDASMSDEEIRAKAMAAAEEAAAKGAALEITIVVPPDPNARVRANNIAKRIAREIIQKYGDKIKELKIYLQDEETGKKDLIALYEKP
B8: uchl1_143_7478 (protein)
chain: GAPEPEIPVIRLELDAADSDEEIRKRALEAAKEAAEKGAALEIIITVPPDPNARVRANNIAKRLAREIIKKYGDKIKELRVLLRDEETGREDLIALYEKP
B9: uchl1_143_7479 (protein)
chain: GAAPRPVVTTTLTFTEEDTPEEIRARITAALRALVATGQDGVLLLTVPPNPHMRVMVNTVARRALREVAQATHAPGVTLTVQARDAETGKVDTLATAVLE
B10: uchl1_143_7480 (protein)
chain: GAPARPVVTRTLRFTEEDTPEEIRARITAAIRALVATGQDGVLLLTVPPNPNMRVMVSTVARRALREVAQETRAPGVTLTVEARDEETGKVDVLATADLK
B11: uchl1_143_7481 (protein)
chain: SLENVEVLEVEITVTRETRPEDLYARLLAAIREAHAAGKALRITITVEPDANVRVMVGNVAKRAVRDAAQELGEPFVRTLILARDAETGKTQTLVDVEAP
B12: uchl1_143_7482 (protein)
chain: EVEVIRLTPEEVEEILSLSPEEALARVKEILAAAVELGKDTEVVFPAPEDANDRLRLGTIVRRAAREVAKEYADKIESVEIYQEKDPDEPPRLVVRITKK
B13: uchl1_143_7483 (protein)
chain: EVVVIELSPEEVEEILSLSPEEALERVYEILREAVELGRDTEVVFPAPADANDRLRLGTIVRRAARKVAKDRADLIDAVEIYQRRDPNRPPALVVRITRK
B14: uchl1_143_7484 (protein)
chain: EVKVIELSPEEVAEILSASPEEALARLKEILEEAVELGVDTEVVLPAPADANDRLRLNTLVRRAAREVAKKYADKIDSVTISQRLDPDEPPKLVVSIKVK
B15: uchl1_143_7485 (protein)
chain: EVRVIELTPEQVAAILSASPEAALATLEAIFEAAVALGVDTRVVLPAPADANDRLRLNTLVRRAARRVAKRRADEIDAVVISNERDPDRPARLVVTITVK
B16: uchl1_143_7486 (protein)
chain: EVEVIELSEEEVAEILALSPEEALERLKEILREAVELGKDTRVLIPAPEDANDRLRLNTLVRRAAREVAKEYADKIESVTISQERDPNGRPRIVVEIKVK
B17: uchl1_143_7487 (protein)
chain: AVEVIELSPEEVAAWLALPDEEALAALEAVLEAAVDRGVDTLVRIPAPEDANDRLRLNTLVRRAARRVAAAHADRIDSVTISQEKDPNGPPRLVVSIRVK
B18: uchl1_143_7488 (protein)
chain: EVKVIELSPEEVAEILSLSDEEALARLKEIIEAAVELGVDTEIRIPAPEDANDRLRLHTLVKRAAREVAKKYADKIDSVEIYQELDPNARPRIVVRITVK
B19: uchl1_143_7489 (protein)
chain: EVRVLDVSEAEVAEILALSPEEAVAAIYARLSAAIALGVDTEVRFPAPERANDRLRLGTAVRRAARRAARDHADEIADVVIYNERDPDERPRLVVRITRK
B20: uchl1_143_7490 (protein)
chain: SSSDLPVEEVTITVTLDDTPEQIRARLRAAIEAAVAAGRALRINITVPADPNMRLMVNTVARRVAREVARAHADRVRHVEIYATDAATGKTDLLAEVVNP
B21: uchl1_143_7491 (protein)
chain: GLDNLEVETVEIEVSEEDTPEELAARLREVIEEALAKGKALRIILTVPPDPNVRLMVNTVARRVLREFAQEHRDELKYVEIYARDEETGKEQLLAEFVNP
B22: uchl1_143_7492 (protein)
chain: GAAAVPVLRVEITVTRDTTPEELRARLEAAVREAAARKAALEVTITVPPDPNLKLMVNTVARRVARRAAREYADTLPRLTINARDAETGKTQVVAEAVNP
B23: uchl1_143_7493 (protein)
chain: GAPAEEVVVLELTIEETDTPEEIRAKITAAIEEAVATGKPSVVVITVPPDPNVRVTVGNAAKRAVREAAKAHGDQIKDLRVVARDAETGKEQLLAEVVNP
B24: uchl1_143_7494 (protein)
chain: GPVVEPVVVIELRIERTDTPEEIRAKIRAAVEEAVATGKPTVIEITVPADANMRLTVSTSARRVAREAAKEHPDKIKDLRIYARDEETGKRQLIAEVIKE
B25: uchl1_155_7495 (protein)
chain: MLEVEVEVVARRPDGTVARERFRFRTEEITPENRRALAERVAERVREFVERHGGDVDVTVRIRSPSQIARASLYRAIRIRLREVAKELGVEVTVRAEPVP
B26: uchl1_155_7496 (protein)
chain: MLRVRVTITGTNADGTTLTRELELEIENPTLEKIQEAAREIAEAVREFALAVDGPVEVRVEVSADRRLHAASFSQALRRALREVAKETGKEITLDVRGVP
B27: uchl1_155_7497 (protein)
chain: MTTVTVVVTGTSPDGTTVTKTKTFEGLTSSVADLEALREAMKAMIVETAKEVKGDVDVTVNVTNATANQAVGIGTAARRAANEAGKETGLTVSLTLVGVP
B28: uchl1_155_7498 (protein)
chain: GTTVTVTATGTAADGTVVTSTTTFTGLTSSVADMQALQAAILAQLLAVAAQVDGDIDLAVTVSNATANQAVGIGTAVRRAASQAGKQTGLTINVTLTGAP
B29: uchl1_155_7499 (protein)
chain: GTTVTVTATGTAADGTTHTLTKTFEGITSSVEDMLALRDEILAMLLELAAKVDGDIDLKVDVSNATANQAVGIGTAVRRAASEAGKETGLTINVDITGLP
B30: uchl1_155_7500 (protein)
chain: GTTVTVTVTGTASDGTTHTLTKTFEGLTSSVADMEALREAILAMLLELAAKVDGDIKLTVNVRNATANQAVGIGTAVRRAASEAGKKTGKTIDVDITGLP
B31: uchl1_155_7501 (protein)
chain: MATVTVTATGTAPDGTTHTLTKTFEGITSSVEDLLALREAVLALLVELAKKVKGDVDVVVEVSNADANTRVGIGTAVRRAASEAGKQTGLTVSVTIREVA
B32: uchl1_155_7502 (protein)
chain: MRTVRITIDVTLPDATETVEVTLERTVSDKPEDREALAEEVAATVDAILAQGKNVRLTVTVTVPDKMVVAASLYQAIRRRVRAVARRHGAEVVITAEVVP

Target: UCHL1, P09936
Sequence (P09936 whole entry, looked up, the tested form may be a part): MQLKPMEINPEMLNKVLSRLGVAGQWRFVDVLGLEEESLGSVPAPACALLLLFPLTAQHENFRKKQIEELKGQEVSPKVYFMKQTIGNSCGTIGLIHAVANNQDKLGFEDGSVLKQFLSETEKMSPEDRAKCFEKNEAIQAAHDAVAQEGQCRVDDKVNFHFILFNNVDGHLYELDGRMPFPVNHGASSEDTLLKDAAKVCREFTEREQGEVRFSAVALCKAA
Experiment: median log2 fold change of GCK-ALFA target abundance (FLAG IP / Myc IP barcode read proportion) (log2 ratio); each designed protein is fused to an ALFA-tag nanobody in HEK293 cells to bring the named protein to FLAG-tagged glucokinase (GCK); Myc marks an untargeted standard; higher = target protein stabilised (more abundant)
Settings: target protein: 3xFLAG-MCP-GCK-ALFA reporter; HEK293 landing pad (RPLP)
Outline: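 An ALFA-nanobody-fused binder library was recombined into HEK293 landing-pad cells and induced with 2 μg mL^−1 doxycycline. Cells were transfected with a plasmid expressing a FLAG-tagged target and a Myc-tagged standard. After 48 h, lysates underwent anti-FLAG and anti-Myc immunoprecipitation, and circular RNA barcodes were reverse transcribed, amplified and sequenced. Target abundance is the per-binder median log2 ratio of FLAG to Myc barcode read proportions. Barcodes needed ≥10^−7 proportion in both replicates, binders ≥3 barcodes per replicate, and a 10^−6 pseudocount was added; the two replicates were pooled.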

Binder | median log2 fold change
B1 | 0.0842
B2 | 0.3
B3 | 0.139
B4 | 0.325
B5 | 0.136
B6 | 0.0615
B7 | 0.136
B8 | 0.179
B9 | 0.219
B10 | -0.0743
B11 | 0.391
B12 | 0.231
B13 | -0.0334
B14 | 0.0432
B15 | -0.394
B16 | 0.252

Binder | median log2 fold change
B17 | 0.226
B18 | 0.21
B19 | 0.144
B20 | 0.232
B21 | 0.302
B22 | 0.184
B23 | 0.229
B24 | 0.397
B25 | -0.0429
B26 | 0.0376
B27 | 0.314
B28 | 0.16
B29 | 0.302
B30 | 0.302
B31 | 0.237
B32 | -0.0533
